{"source": "PubChem BioAssay (NCATS)", "note": "Results filed as inconclusive are left out. A call without a number means that no potency is given here. Values without a mark were called inactive. Activity calls are given as the source filed them. Calls come from the whole dose curve; as a rule, active = well fitted cell-killing curve with a large enough effect; inconclusive = small, poorly fitted or top-dose-only effect, or effect the other way; inactive = flat fitted curve, though single readings scatter.", "data": [{"system": "PA-1", "test": "Primary qHTS to identify gynecologic anti-cancer compounds using libraries of approved drugs and bioactive compounds (AID 1345084); note: nearly all actives have a fitted effect of over 55% in size", "conditions": "Gynecologic cancer cell panel viability, ATPlite luminescence, 48 h; series mostly up to 57.5 µM", "method_in_brief": "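Measured: luminescence after ATPlite addition (15 min, RT). Exposure: 48 h, 37 C, 5% CO2.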", "values": [{"smiles": "C[C@@H]1O[C@@H](O[C@H]2[C@H](O[C@H]3CC[C@@]4(C)C(CC[C@]5(C)C4C=C[C@]46OC[C@@]7(CCC(C)(C)C[C@H]74)[C@@H](O)C[C@]65C)[C@]3(C)CO)O[C@H](CO)[C@@H](O)[C@@H]2O[C@@H]2O[C@H](CO)[C@@H](O[C@@H]3O[C@@H](C)[C@H](O)[C@@H](O)[C@H]3O)[C@H](O)[C@H]2O)[C@H](O)[C@H](O)[C@H]1O", "note": "(stereo partly drawn)", "activity change, negative = cytotoxicity": "-23.2% [at 11.6 µM]"}, {"smiles": "Cc1ccccc1NC(=O)Nc1ccc(CC(=O)N(C)[C@@H](CC(C)C)C(=O)NCC[C@H](NC(=O)[C@@H]2CCCN2S(=O)(=O)c2cc(Cl)cc(Cl)c2)C(=O)O)cc1", "Potency": "inactive"}, {"smiles": "CCc1c(-c2ccccc2)c(-c2ccccc2)nn1-c1ccccc1-c1cccc(OCC(=O)O)c1", "Potency": "inactive"}, {"smiles": "COc1ccc(C(O)C(C)OC2OC(CO)C(O)C(O)C2O)cc1", "note": "(stereo not drawn)", "Potency": "inactive"}, {"smiles": "CC(C)=C/C=C\\[C@H](C)[C@H]1CC[C@]2(C)C[C@@H]3C(C)=CC(=O)C3/C(CO)=C\\C[C@@H]12", "note": "(stereo partly drawn)", "Potency": "inactive"}, {"smiles": "CC1CCC2(C(=O)O)CCC3(C)C(=CCC4C5(C)CCC(O)C(C)(CO)C5CCC43C)C2C1(C)O", "note": "(stereo not drawn)", "Potency": "inactive"}, {"smiles": "CC(=O)O[C@@H]1c2c3c(cc(O)c2C(=O)O[C@@H]1C)O[C@@]1(C)[C@@H](O)C[C@H]2C(C)(C)C(=O)C=C[C@]2(C)[C@@H]1C3", "Potency": "inactive"}, {"smiles": "C[C@@H]1O[C@@H](O[C@H]2[C@H](O)[C@@H](O)[C@H](OC[C@H]3O[C@@H](OC(=O)[C@]45CCC(C)(C)C[C@H]4C4=CCC6[C@@]7(C)CC[C@H](O[C@@H]8OC[C@H](O)[C@H](O[C@@H]9O[C@H](CO)[C@@H](O)[C@H](O)[C@H]9O)[C@H]8O)[C@@](C)(CO)C7CC[C@@]6(C)[C@]4(C)CC5)[C@H](O)[C@@H](O)[C@@H]3O)O[C@@H]2CO)[C@H](O)[C@H](O)[C@H]1O", "note": "(stereo partly drawn)", "activity change, negative = cytotoxicity": "8.25% [at 6.55 µM]"}]}]}
